NPC1 promoter act – activates the NPC1 promoter; 320,000 compounds, 2.4% hits; Potency, µM (highest dose often 9.22 µM), for the others: at the highest dose activation, usual class: activators; AID 485313; Huh7 NPC1 promoter luciferase reporter, 24 h; further: % of control where 0% means no effect; nearly all actives have a fitted effect of over 60% in size
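Cells: Huh7 expressing luciferase under the NPC1 promoter, 1500/well. Seeded 2 h, compound added, incubated 24 h at 37 °C. Luciferase reagent, 10 min ambient, then luminescence.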
SMN2 splice up – enhancers of SMN2 splice variant expression | HEK293 SMN2-luciferase splicing reporter, luminescence, 30-36 h | Potency, µM (top dose mostly 46.1 µM), without a hit: at the highest dose activity change, positive = activation, usual class: activators | 210,000 compounds, 2.8% hits | AID 1458; further: % of control where 0% means no effect; nearly all actives have a fitted effect of over 55% in size
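HEK293 cells carry an SMN2 minigene-luciferase reporter in which exon 7 inclusion puts luciferase in frame. Cells were seeded at 2000 cells/well, attached for 10-12 hours, then exposed to compounds for 30-36 hours at 37C before ONE-Glo luminescence.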
FLuc modulator – inhibits or activates purified firefly luciferase, miR-21 counter-screen; 360,000 compounds, 6.9% hits; Potency, µM (series often up to 57.5 µM), for inactives: at the highest dose activity change, negative = inhibition, usual class: inhibitors; purified FLuc, Km substrates, luminescence inhibition; P08659;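 further: plate controls were vehicle for no effect and reference inhibitor for full effect; nearly all actives have a fitted effect of over 55% in size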
Target sequence (P08659 whole entry, looked up): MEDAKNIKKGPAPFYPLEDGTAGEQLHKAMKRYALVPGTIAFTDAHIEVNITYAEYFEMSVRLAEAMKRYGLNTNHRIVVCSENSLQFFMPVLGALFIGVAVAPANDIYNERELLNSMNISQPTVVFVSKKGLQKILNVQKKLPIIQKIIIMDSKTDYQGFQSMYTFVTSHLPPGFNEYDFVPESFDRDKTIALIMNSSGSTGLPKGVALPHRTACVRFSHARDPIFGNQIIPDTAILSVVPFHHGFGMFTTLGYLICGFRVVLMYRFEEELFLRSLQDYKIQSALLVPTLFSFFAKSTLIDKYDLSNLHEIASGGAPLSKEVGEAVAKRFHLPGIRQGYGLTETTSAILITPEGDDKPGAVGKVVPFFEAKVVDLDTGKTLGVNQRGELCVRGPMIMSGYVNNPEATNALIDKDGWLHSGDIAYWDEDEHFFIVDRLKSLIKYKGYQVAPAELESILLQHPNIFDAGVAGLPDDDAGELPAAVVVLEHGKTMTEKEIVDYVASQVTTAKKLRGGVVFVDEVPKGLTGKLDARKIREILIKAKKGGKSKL
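Biochemical qHTS of compounds, final roughly 60 µM downward over six points, against 10 nM purified firefly luciferase using Km concentrations of substrates (10 uM D-luciferin, 10 uM ATP) in Tris acetate pH 7.5 buffer; luminescence output.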
Luc counter – blocks Kinase-Glo luciferase, a counter-screen artifact | 200,000 compounds, 0.28% hits | Q27757 | Kinase-Glo luciferase, ATP luminescence, 8 min | Potency, µM (doses to about 38.3 µM), without a hit: at the top dose activity change, negative = inhibition, hits mostly inhibitors; further: on the % scale 0 is the no-effect control and ±100 the full control effect; nearly all actives have a fitted effect of over 60% in size
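Compounds were added to a substrate mix at pH 7.2 (50 mM imidazole, 10 uM ATP, within the enzyme's linear range), followed by Kinase-Glo detection reagent; luminescence was measured after 8 minutes at ambient temperature.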
Rab9 promoter act – activators of Rab9 promoter | Huh7 Rab9 promoter-luciferase reporter, luminescence, 24 h | Potency, µM (highest dose often 9.22 µM), for the others: at the highest dose activation, negative = inhibition, usual class: activators | 320,000 compounds, 2.8% hits; further: % of control where 0% means no effect; nearly all actives have a fitted effect of over 60% in size
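Rab9 promoter-driven luciferase in stably transfected Huh7 cells; 1500 cells/well rested 2 h, exposed to compound in DMSO for 24 h at 37 °C, 5% CO2. Luminescence read 10 min after adding luciferase reagent at ambient temperature.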
* = called active by the depositor; ? = inconclusive; . = no result given; [ ] = remark or other dose. Most compounds without a hit are left out; they make up all but 7.3% or so of the library. The call rests on the fitted dose curve; in most records, active means well fitted curve in the direction sought with a large enough effect; inconclusive means small, poorly fitted or top-dose-only effect, or another doubt; inactive means no such curve, though single readings can be large; an effect the other way counts as inactive or inconclusive. Potency means the concentration at half of the fitted maximal effect.

SMILES	NPC1 promoter act	SMN2 splice up	FLuc modulator	Luc counter	Rab9 promoter act
CCCC(=O)Nc1ccc(-c2nc3ncccc3o2)cc1	2.2µM*	.	13µM*	.	2µM*
CN(C)c1ccc(C2Nc3cccc4cccc(c34)N2)cc1	?	.	17µM*	.	?
Cc1ccccc1C(=O)OCc1cc(=O)n2nc(-c3cccs3)sc2n1	.	.	-6%	.	.
S=C(NCc1ccccc1)Nc1ccc(Oc2ccccc2)cc1	-5%	.	-21%	.	-3%
CC(C)Oc1ccc(C(=O)O)cc1	0%	.	-2%	.	-1%
CCC(C(=O)NCc1ccccc1)n1ncn2c(cc3occc32)c1=O (configuration not stated)	.	-8%	4%	.	.
O=C(Nc1ccc(NC(=O)c2ccco2)nc1)c1cccnc1	2.2µM*	11µM*	11µM*	-1%	2µM*
O=C(OCc1ccccc1)N1CCc2ccccc21	0.63µM*	.	2.7µM*	.	1.6µM*
CCN(c1cccc(C)c1)S(=O)(=O)c1ccc2[nH]cc(C(=O)NCCCOC)c(=O)c2c1	.	.	-14%	.	.
Cc1c(C(=O)Nc2ccccc2F)cnn1-c1ccccc1	2.5µM*	.	5.4µM*	.	1.4µM*
Cc1ccc(-n2nc(C(=O)N3CCCCC3C)c(=O)n(C)c2=O)cc1 (configuration not stated)	.	.	5%	.	.
CC1=C(c2ccc(C)c(C)c2)S(=O)(=O)N(Cc2ccc(C(=O)NCc3cccc(C)c3)cc2)C1=O	.	3%	-2%	.	.
COc1ccc(/C=C/C(=O)Nc2ccc(Cl)c(Cl)c2)cc1OC	.	-29%	-12%	.	.
Cc1cc(/C=C2/SC(=O)NC2=O)c(C)n1-c1ccc(N2CCOCC2)cc1	8%	-25%	-6%	0%	-4%
O=C(NC1CC1)c1ccc(-c2nc3ccccc3s2)s1	0.4µM*	0.5µM*	0.15µM*	?	0.32µM*
Cc1ccc2oc(-c3ccc(NC(=O)CCC(=O)O)cc3)nc2c1	.	11µM*	2.4µM*	.	.
CC(/C=N/NC(=O)c1cnccn1)=C\c1ccco1	?	.	12µM*	.	?
COc1ccc(NC(=O)c2nc(S(C)(=O)=O)ncc2N(Cc2ccc(C)cc2)Cc2ccco2)cc1Cl	.	.	-2%	.	.
O=c1[nH]c(CSc2ccccn2)nc2ccccc12	2.5µM*	11µM*	13µM*	-18%	2.8µM*
c1ccc2sc(SCc3ccc(-c4nnco4)cc3)nc2c1	1.4µM*	13µM*	4.8µM*	-9%	3.2µM*
O=C(COc1ccc2ccccc2c1Br)Nc1ccncc1	-14%	.	12µM*	.	-11%
CCc1ccc(NC(=O)Nc2cnccn2)cc1	?	.	11µM*	.	3.5µM*
Cc1ccc(OCCSc2ncnc3nc[nH]c23)cc1	?	11%	13µM*	-1%	2.5µM*
c1ccc(Oc2ccc(-c3ccnc4ncnn34)cc2)cc1	-1%	1%	-11%	2%	-12%
COc1cc(C(=O)OCc2cc(=O)n3nc(C(C)C)sc3n2)cc(OC)c1OC	.	.	0%	.	.
SMILES	NPC1 promoter act	SMN2 splice up	FLuc modulator	Luc counter	Rab9 promoter act
COc1cc(NC(=O)c2ccccc2)ccc1NC(=O)c1cc2ccccc2o1	-11%	0%	1%	.	-1%
COc1ccc(-c2cc(C(=O)N3CCOCC3)no2)cc1OC	?	21%	?	-4%	22%
Cc1ccc(C#N)c(SCc2ccccc2F)n1	-4%	.	-4%	.	1%
COc1cccc(C(=O)NC23CC4CC(CC(C4)C2)C3)c1	3%	.	17µM*	.	4%
CC(C)(C)C(=O)Nc1ccc(Cl)c(-c2nc3ccccc3[nH]2)c1	.	.	-10%	.	.
O=C(Cc1cccs1)NCc1ccccc1Br	?	.	19µM*	.	4µM*
COC(=O)c1sccc1-c1ccc(/C=N/OC(=O)c2cccs2)o1	2%	.	5.4µM*	.	10%
CCCN1CCCc2cc(CN(CCCN3CCOCC3)C(=O)Nc3ccc(CC)cc3)ccc21	.	.	-8%	.	.
OCc1cn(-c2ccccc2)nc1-c1ccc2c(c1)OCCO2	?	-26%	21µM*	-1%	?
O=C(Nc1ccc2c(c1)OCCO2)N1CCN(Cc2ccccc2)CC1	?	18%	13µM*	-2%	?
CCOc1ccc(S(=O)(=O)/N=C(/Nc2ccc(OC)cc2)c2ccccc2)cc1	12%	.	-2%	.	9%
S=c1nc2ccccc2c2nc(-c3ccccc3)[nH]n12	?	-10%	27µM*	2%	17%
Cc1cc(NC(=O)Nc2ccc3c(ccn3C)c2)sn1	7.3µM*	?	.	-3%	6.5µM*
S=C(N/N=C/c1ccccc1)N1CCOCC1	12%	1%	24µM*	-6%	-4%
CC(C)=NN/C(N)=N/C(=S)Nc1ccc(C)cc1	2%	17%	4.8µM*	-1%	22%
O=C1NN(c2cccc(Br)c2)C(=O)/C1=C\c1ccccc1	2%	.	?	.	0%[1.84 µM]
CCOC(=O)c1[nH]c(C)c(C(=O)c2ccc(C)cc2)c1C	-9%	4%	?	0%	-10%
CCCCc1ccc(NC(=O)CSCc2cc(=O)[nH][nH]2)cc1	-3%	16%	12µM*	-4%	-2%
O=C(CSc1nnnn1C1CCCC1)Nc1cccc(NC(=O)c2ccco2)c1	-1%	-1%	?	-6%	-1%
CC(C)OCCCNC(=O)CCCn1c(SCC(=O)c2ccc(Br)cc2)nc2c(sc3ccccc32)c1=O	.	9%	-3%	.	.
Cc1ccccc1CSc1nc(-c2cccc(F)c2)nc2c1Cc1c(CO)cnc(C)c1O2	.	.	-1%	.	.
CCNC(=O)C1CCCN(c2nn3cc(-c4ccc(C)cc4)nc3s2)C1 (configuration not stated)	.	.	1.2µM*	.	.
CCOC(=O)c1cc(-c2ccccc2)nc2nc(N3CCCCC3)sc12	-3%	5%	-13%	0%	-7%
O=C(Nc1ccc(O)c(-c2nc3ccccc3s2)c1)c1cccs1	8%	15%	?	0%	-1%
Cc1cc(NC(=O)COC(=O)C2CC2)ccc1Br	-5%	.	8.5µM*	.	-3%
SMILES	NPC1 promoter act	SMN2 splice up	FLuc modulator	Luc counter	Rab9 promoter act
Cc1c(C(=O)Nc2cc(F)cc(F)c2)cnn1-c1ccccc1	1.3µM*	.	7.6µM*	.	2.5µM*
COc1ccc(C(=O)NCC(=O)OCc2csc(-c3ccccc3)n2)cc1	1%	-16%	17µM*	-3%	0%
C/C(=N/OCC(=O)Nc1ccccc1)c1cccs1	?	-17%	9.5µM*	-2%	?
Cc1nc(NCc2ccco2)c2c3c(sc2n1)CCC3	-14%	22µM*	2%	-2%	14%
CCCC(=O)Nc1ccc(NC(=O)c2cccc(OC)c2)nc1	?	?	12µM*	-21%	3.2µM*
Cc1ccc(C)n1-c1nccc(-c2cccs2)n1	-7%	-22%	3%	-3%	-7%
